# Compound activity (PubChem)
# Hits are enriched below; roughly 1.1% of the tested compounds scored in any of these assays.
# Menin-MLL TR inh: qHTS Assay for Inhibitors Targeting the Menin-MLL Interaction in MLL Related Leukemias: Competition With Texas Red Labeled MLL-derived Mutant Peptide; O00255; Menin + Texas Red MLL mutant peptide, fluorescence polarization; Potency, µM (highest dose often 61.6 µM), actives largely listed as inhibitors; 270,000 compounds, 0.23% hits; active = well fitted inhibition curve with a large enough effect in the polarisation, with a control signal flat, not every such curve was filed as active; inconclusive = small, poorly fitted or top-dose-only effect, or effect the other way, or a change in a side signal; inactive = no such curve, though single readings can be large or run the other way; the % refers to the polarisation
# KCNH2 WT inh: qHTS for Inhibitors of KCHN2 3.1: Wildtype qHTS; AID 720551, 2013; 340,000 compounds, 0.37% hits; activity change, % at 1.84 µM; U2OS, BacMam KCNH2, thallium flux FluxOr; active compounds read low; Voltage-gated inwardly rectifying potassium channel KCNH2 (Homo sapiens), Q12809;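 active = maximum activity change below -70%; inconclusive = maximum activity change between -70% and -50%; inactive = maximum activity change above -50%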
#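 U2OS cells were transduced with wild-type KCNH2 virus (2.03 x 10^8 / mL) for 4 h at room temperature, then cultured overnight at 37 C. Thallium flux was read with FluxOr dye. Rate constants were normalized to DMSO controls.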
# Menin-MLL FL inh: qHTS Assay for Inhibitors Targeting the Menin-MLL Interaction in MLL Related Leukemias: Competition With Fluorescein Labeled MLL-derived Peptide; Fluorescence polarization, fluorescein-MLL peptide displacement from menin; FP activity change, % at 61.4 µM; 290,000 tested, under 10 active; AID 1766, 2009; active = well fitted curve in the direction sought with a large enough effect in the polarisation, not every such curve was filed as active; inconclusive = small, poorly fitted or top-dose-only effect, or effect the other way, or a change in a side signal; inactive = no such curve, though single readings can be large or run the other way; the % refers to the polarisation
# KCNH2 3.1 inh: qHTS for Inhibitors of KCHN2 3.1: Mutant qHTS | Potassium voltage-gated channel subfamily H member 2, brain isoform KCNH2 3.1 (human) | U2OS KCNH2 3.1, thallium flux FluxOr; active compounds read low | activity change, % (tested at about 1.8 µM) | 340,000 compounds, 0.95% hits | AID 720553, 2013;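 active = maximum activity change below -70%; inconclusive = maximum activity change from -70% to -50%; inactive = maximum activity change above -50%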;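 note: thallium influx rate constant from kinetic fluorescence after stimulation buffer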
#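 Measured as rate of thallium-driven FluxOr signal in transduced U2OS cells carrying the 3.1 channel, read kinetically for 2 min upon stimulation; values are rate constants scaled to DMSO control wells.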
# CXXC DNA block: qHTS Fluorescence Polarization Assay for Inhibitors of MLL CXXC domain - DNA interaction; AID 2662, 2010; Histone-lysine N-methyltransferase 2A (Homo sapiens), Q03164; Potency, µM (titrated, usually from 115 µM), usual class: inhibitors; 290,000 compounds, 0.037% hits; MLL-CXXC / FITC-HOXA9 DNA fluorescence polarization; active = well fitted inhibition curve with a large enough effect in the polarisation, with a control signal flat, not every such curve was filed as active; inconclusive = small, poorly fitted or top-dose-only effect, or effect the other way, or a change in a side signal; inactive = no such curve, though single readings can be large or run the other way; the % refers to the polarisation
#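 Steps: dispense CXXC domain solution (7 uM) → pin compounds or unlabeled HOX-A9 DNA control → 5 min ambient → add FLSN-HOX-A9 solution (50 nM) → spin → 30 min ambient → fluorescence polarization. Tris pH 7.5/NaCl/DTT/BSA buffer.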
# Numbers stand for hits; - = inactive; ? = inconclusive; . = not tested or not shown; [ ] = another dose, or the depositor's remark.
SMILES,Menin-MLL TR inh,KCNH2 WT inh,Menin-MLL FL inh,KCNH2 3.1 inh,CXXC DNA block
C/C(=N\NC(=O)c1ccccc1OCc1ccc(F)cc1)c1ccccn1,.,-,.,-,.
O=C(CCC1CCCNC1)c1ccccc1 (stereo not drawn),-,.,-,.,-
O=C(NCc1ccccc1)c1ccc(-c2ccc(F)cc2)o1,-,-259.8,-,-,-
CCOc1ccc(CCN2C(=S)N([C@@H](Cc3ccc(O)cc3)CN3CCCC3CN3C(=S)NC[C@@H]3Cc3ccc(O)cc3)C[C@@H]2CC(C)C)cc1 (stereo partly drawn),.,-80,.,-,.
CN(c1ccccc1)S(=O)(=O)c1ccc(C(=O)NCC(c2ccco2)N2CCCCC2)cc1 (stereo not drawn),.,-,.,-,.
CCOC(=O)C1=C[C@@H](C(=O)OCC)[C@@H]2C3=C(C(=O)C2(C)C)[C@H](c2ccccc2)[C@@H]2C(=O)N(c4ccccc4)C(=O)[C@@H]2[C@@H]3C1,-,.,?,.,.
CNC(=O)c1cc2cc(OC)ccc2n1CCN(Cc1ccccc1)Cc1ccccc1,.,-,-,-75,-
c1cn(-c2cc(-c3ccc4c(c3)OCO4)ncn2)cn1,-,.,-,.,.
Cc1cccc2c1-c1sc(C(=O)N3CCCCC3)cc1CO2,-,-,-,-,.
O=C(Nc1ccc(CN2CCOCC2)cc1)c1ccc(Br)o1,?,-,-,-,-
Cn1c(CN2CCCCC2)nc2cc([N+](=O)[O-])ccc21,-,-,-,-185,-
CS(=O)(=O)N(CC(O)Cn1c2ccccc2c2ccccc21)c1ccccc1 (stereo not drawn),-,-,-,-,-
COc1ccc(/C=N/NC(=O)c2nc(-c3ccccc3)cc(-c3ccccc3)n2)cc1OC,-,-,-,-72,-
COc1ccc(NC(=O)c2cccn(CC=C(C)C)c2=O)cc1,-,-,-,-101.7,-
c1ccc(-c2n[nH]c3ccccc23)cc1,-,-,-,-,-
COc1ccc(S(=O)(=O)N2CCCCC2)cc1C(=O)N1CCCC1,.,-70,.,-,-
CC(=O)Nc1ccc(SC[C@H](Cc2ccccc2)N2CC[C@@H](C(C)(C)C)CCC2=O)cc1,.,-,.,-97,.
CN(C[C@H](Cc1ccccc1)N(CCN(CCc1ccccc1)N=O)N=O)N=O,-,-,-,-200,-
CC(C)N(Cc1ccccc1)C(=O)C1CCCN(c2ncnc3c2nc2n3CCCCC2)C1 (stereo not drawn),.,-,.,-98.1,-
COc1ccc(OC)c(NC(=O)CC2C(=O)NCCN2C(=O)c2ccccc2)c1 (stereo not drawn),-,-,-,-,-
COc1cc(NS(=O)(=O)c2ccc(NC(=S)NC(=O)CC(C)C)cc2)nc(OC)n1,-,-118.1,-,-,-
O=C(CSc1ccccc1C(=O)O)NC1CCCCCC1,.,-,-,-,-
COc1cc2c(c(O)c1OC)-c1c(cc(OC)c(OC)c1OC)C[C@@H](C)[C@@H](C)C2,.,-,-,-,-
COC(=O)c1ccccc1-c1c2ccc(=N)cc-2oc2cc(N)ccc12,.,-118,.,?,.
C[C@H](NC(=O)N1CCn2c1nc1ccccc12)C(=O)NC1CC1,.,-,.,-136,-
Cc1cccc(N2CCN(C(=O)c3ccc(NS(=O)(=O)c4ccc5[nH]c(=O)[nH]c5c4)cc3)CC2)c1C,-,-,-,-,-
CCCN(C(=O)c1cn(C)c(=O)c2ccccc12)c1ccccc1C,-,-,-,-,-
O=S(=O)(Nc1ncn[nH]1)c1ccc(Cl)cc1,-,-,-,-85.0,-
